# Hits are enriched below; roughly 21% of the tested compounds scored in any of these assays.
# Cycloheximide cs = Cycloheximide Counterscreen for Small Molecule Inhibitors of Shiga Toxin; 300,000 compounds, 12% hits; AID 2314, 2010; max response, %; cell reporter, cycloheximide protein synthesis inhibition counterscreen; in the data active = max response mostly above about 13%, no sharp cut-off; inactive = mostly below about 14%; also: read at 38.3 µM for the half of the compounds with a filed dose
# NS1 inh = qHTS Assay for Inhibitors of Influenza NS1 Protein Function; AID 2326, 2010; Potency, µM (highest dose often 46.1 µM); 270,000 compounds, 0.4% hits; calls by dose curve; also: actives are rising curves; nearly all actives have a fitted effect of over 50% in size
#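 Growth recovery, yeast-based: influenza A NS1 expressed in S. cerevisiae causes slow growth, and suppressors are detected by OD600. The parent strain without NS1 is used as positive control.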
# Pf growth 48h = Primary qHTS for delayed death inhibitors of the malarial parasite plastid, 48 hour incubation | P. falciparum luciferase growth in erythrocytes, 48 h | Potency, µM (titrated, usually from 28.7 µM), hits mostly inhibitors | 310,000 compounds, 5.9% hits | AID 504832, 2011
#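 Growth was read as firefly luciferase luminescence after a 48 h, 37 C, 5% CO2 exposure of compounds to reporter-bearing P. falciparum cultures (0.1% parasitemia, 2% hematocrit final) in Albumax-supplemented RPMI 1640.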
# Pf growth 96h = Primary qHTS for delayed death inhibitors of the malarial parasite plastid, 96 hour incubation. P. falciparum luciferase reporter growth, 96 h. Potency, µM (doses to about 28.7 µM), actives largely listed as inhibitors. 320,000 compounds, 6.9% hits
#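 Erythrocytes infected with luciferase-expressing P. falciparum were dispensed at 2% hematocrit and 0.05% parasitemia (final), then incubated with compounds 96 hours at 37 C in 5% CO2. Luminescence after detection reagent addition reported growth.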
# Shiga toxin inh = A qHTS for Small Molecule Inhibitors of Shiga Toxin; Vero cells, Shiga toxin protein synthesis inhibition reporter; inhibition, % at 38.7 µM; 290,000 compounds, 9.2% hits; AID 2315, 2010; in the data active = inhibition mostly above about 28%, no sharp cut-off; inactive = mostly below about 43%
# A number is an active result; 0 = inactive; ? = inconclusive; - = no result given; [ ] = dose if it differs, or a comment. Unless noted, calls follow the shape of the dose curve; as a rule, active = well fitted inhibition curve with a large enough effect; inconclusive = small, poorly fitted or top-dose-only effect, or another doubt; inactive = no such curve, though single readings can be large or run the other way.
SMILES,Cycloheximide cs,NS1 inh,Pf growth 48h,Pf growth 96h,Shiga toxin inh
COCCNC(=O)c1cc(-c2cccnc2)nc2ccc(Br)cc12,0,0,-,0,0
CC(C)c1nc2sc3c(SCC(N)=O)ncnc3c2c2c1CCC2,0,0,0,0,0
COC(=O)c1cc(OC)c(OC)cc1NC(=O)CN1CCCCC1,0,0,0,0,0
COc1ccc(-c2cccc(NC(=O)COc3ccc(Cl)cc3)c2)nn1,0,0,0,?,0
CN1CCN(CC(=O)Nc2nc3c(s2)CCCC3)CC1,0,0,0,0,0
Cc1cc(SCC(=O)N/N=C/c2ccc(O)c(O)c2O)c(C)cc1Br,0,0,13µM,-,0
Cc1ccc(Nc2cc(C)nc(N3CCOCC3)n2)cc1,26,0,0,0,81
Cc1cccc(NC(=O)C2CCCN(S(=O)(=O)c3ccc4[nH]c(=O)ccc4c3)C2)n1 (configuration not stated),0,0,?,?,0
O=C(CCS(=O)(=O)c1ccccc1Cl)NCCC1=CCCCC1,34.8,0,0,0,60.8
O=C(NC(CC(=O)N1CCN(c2ccccc2O)CC1)c1ccccc1)c1ccccc1Cl (configuration not stated),-,-,10µM,?,-
O=C(NCc1ccco1)c1ccccc1,0,0,0,0,0
Cn1c(=O)c(C(=O)Nc2ccccc2S(N)(=O)=O)c(O)c2ccccc21,13,0,0,0,0
Cc1n[nH]c(=S)n1/N=C/c1ccc(OCc2ccc(Cl)cc2)cc1,0,0,0,0,0
FC(F)(F)c1cccc(NC(=S)NCC2COc3ccccc3O2)c1 (configuration not stated),0,0,0,0,0
COc1ccc(-n2cccc2/C=C/[N+](=O)[O-])cc1,0,0,?,3.3µM,0
COc1cccc(NC(=O)c2nc(SC)ncc2Cl)c1,0,0,0,0,0
Cc1ccccc1C(=O)Nc1ccnn1C1CCN(Cc2ccc(CO)o2)CC1,0,0,0,0,0
CCCc1cc(C(=O)Nc2ccc(F)c(Cl)c2)no1,31,0,0,0,94
Cn1c(CO)cnc1S(=O)(=O)Cc1c(Cl)cccc1Cl,0,0,0,0,0
C=CCNC(=O)/C(C#N)=C/c1ccc(SC)cc1,51.9,-,0,0,81.2
CCOC(=O)Cc1csc(NC(=O)c2ccoc2C)n1,29.3,0,0,-,83.6
O=[N+]([O-])c1cc(-c2ccc(/C=N\n3cnnc3)o2)cc([N+](=O)[O-])c1,0,0,7.4µM,?,0
CN(C(=O)CN1C(=O)c2cccc(N)c2C1=O)C1CCCCC1,-,-,0,0,-
COC(=O)c1ccccc1NC(=O)CSc1nnc(-c2cccnc2)o1,21,0,0,0,0
Cc1cc(Cl)nc(-c2ccccc2)n1,0,0,0,0,0
SMILES,Cycloheximide cs,NS1 inh,Pf growth 48h,Pf growth 96h,Shiga toxin inh
O=C(c1ccc(Cl)cc1)C1C2C(=O)N(c3ccccc3)C(=O)C2C2CCCN21 (configuration not stated),0,0,?,15µM,0
Cc1ccccc1-n1c(SCC(=O)c2c(N)n(C3CC3)c(=O)[nH]c2=O)nnc1N1CCOCC1,-,-,?,13µM,-
CCN(Cc1ccc(OC)c(F)c1)C(=O)c1cc2ccccc2o1,18,0,0,0,0
Cc1cc(C)n(-c2nc(-c3ccccc3)cs2)n1,0,0,0,-,112
O=C(NCCc1c[nH]c2ccccc12)/C(=C/c1cccnc1)NC(=O)c1ccccc1,0,-,0,0,0
CCOC(=O)C(CC)(CC)/C(C)=N/NC(=O)CC#N,0,0,-,0,0
CC(C)(C)OC(=O)n1cc(C(=O)c2ccccc2O)cn1,0,0,0,0,0
C=CCn1c(O)c(C(C)=Nc2ccc(N(C)C)cc2)c(=O)[nH]c1=O,0,0,12µM,-,0
CC(=O)NCCC(=O)N(Cc1ccccc1)c1nc2c(C)cccc2s1,0,0,7.4µM,?,0
CCCNc1nc2c(c(=O)n(C)c(=O)n2C)n1Cc1ccc(F)cc1,0,0,0,0,0
CC(=O)C1CCN(Cc2ccccc2)CC1,0,0,-,0,0
CCCn1ncc(CN2CCC(C(=O)Nc3cccc(-c4cccc(F)c4)c3)CC2)c1C,0,0,7.4µM,?,0
Cc1ccc(OCCOc2ccc(Br)cc2)c([N+](=O)[O-])n1,72,0,0,0,154
N#Cc1ccc(C(=O)Nc2nnc(-c3cccs3)o2)cc1,0,0,?,?,0
COc1cccc(CN2CC(C(=O)NCCCn3ccnc3C)CCC2=O)c1 (configuration not stated),0,0,0,?,0
O=C(Nc1cccc(-c2cnc3ccccc3n2)c1)c1ccncc1,23,0,?,0,0
Cc1cc(C)cc(N(CC(=O)NCCSc2ccccn2)S(=O)(=O)c2ccccc2)c1,0,0,?,0,0
CC(=O)c1c(C)[nH]c(C(=O)OCc2ccccc2)c1C,38,0,0,?,120
O=C(CCN1CCOCC1)Nc1ccc(Cl)cc1,0,0,0,0,0
CCc1ccc(-c2cc(C(=O)N/N=C/c3ccccn3)[nH]n2)cc1,0,-,?,0,0
CCOC(=O)N1CCN(C(=O)CN2C(=O)CC(C)(C)S(=O)(=O)c3ccccc32)CC1,0,0,-,3.29µM,0
COc1ccc(NC(=O)N(CCN2CCCC2)Cc2cc3cc(OC)c(OC)cc3[nH]c2=O)cc1,0,0,9.3µM,?,0
C[C@@H]1O[C@@H](O[C@H]2[C@H](Oc3cc(O)c4c(c3)OC(c3ccc(O)cc3)CC4=O)O[C@H](CO)[C@@H](O)[C@@H]2O)[C@H](O)[C@H](O)[C@H]1O (some centres not stated),-,-,0,0,-
CCN(CC)C(=O)c1ccc(NC(=O)COc2ccc(-c3nn(C)c(=O)c4ccccc34)cc2)cc1,0,0,13µM,?,0
CCC1(c2ccccc2)NC(=O)N(CC(=O)Nc2cc(S(=O)(=O)N3CCCCC3)ccc2OC(C)C)C1=O (configuration not stated),-,-,10µM,?,-
SMILES,Cycloheximide cs,NS1 inh,Pf growth 48h,Pf growth 96h,Shiga toxin inh
COc1ccc(C2=NOC(C)(c3nnc(-c4ccc(F)cc4)o3)C2)cc1 (configuration not stated),0,0,0,0,0
CN(Cc1ccccc1)CC(O)COc1ccc(CNCc2ccc(Cl)s2)cc1 (configuration not stated),0,0,5.9µM,?,0
CCCCn1c(N)c(N(C(=O)CSc2nnnn2-c2ccccc2)C2CCCC2)c(=O)[nH]c1=O,-,-,0,0,-
CCCC(=O)NC(c1ccco1)c1c(O)ccc2ccccc12 (configuration not stated),0,0,?,?,0
Oc1ccccc1-c1cncn1Cc1ccccc1,0,0,-,15µM,0
COc1ccc(-n2nc3cc(C)c(N)c(Br)c3n2)cc1,63,0,0,?,128
O=C(COc1ccccc1[N+](=O)[O-])Nc1cccnc1,31,-,0,0,90
O=Cc1ccc(-n2cncn2)cc1,0,0,0,0,0
O=C(C1Cc2ccccc2CN1S(=O)(=O)c1cccs1)N1CCCCC1 (configuration not stated),9.5,0,0,-,0
Cc1ccc(C(C)C)c(OCC(O)CN(C)Cc2ccccc2)c1 (configuration not stated),0,0,-,2.1µM,0
Cc1ccccc1Cc1c(C)nc2c(C(=O)NCc3ccc4c(c3)OCO4)cnn2c1C,0,0,?,?,0
CC(C)(C)C(=O)Nc1ccc(C(=O)N/N=C/c2ccccc2OC(=O)c2ccccc2)cc1,0,0,?,4.15µM,0
O=C(Nc1ccccc1Cl)c1cc(S(=O)(=O)N2CCCCC2)ccc1N1CCOCC1,0,0,9.28µM,5.86µM,0
